# Compound activity deposited in PubChem by National Center for Advancing Translational Sciences (NCATS).
# In the library only some 21% were active in any assay of this set; here they are far more common.
# HCV inh – qHTS Assay for Inhibitors of Hepatitis C Virus (HCV); Potency, µM (doses to about 41.8 µM), actives largely listed as inhibitors; Huh7.5.1 HCVcc-Cre infection, luciferase reporter, 44 h; AID 651820, 2012; 340,000 tested, 3.4% active
#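 Seed cells (1,000/well) for 4 h; treat with compound and infect with HCVcc-Cre, moi about 0.5. Incubate 44 h, then detect luciferase activity.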
# AMA1 RON2 block – qHTS for Inhibitors of AMA1-RON; Towards Development of Antimalarial Drug Lead: Primary Screen | Potency, µM (doses to about 58.2 µM), usual class: inhibitors | Plasmodium falciparum AMA1 (3D7) - RON2 peptide interaction | AlphaScreen AMA1-biotinylated RON2 peptide binding | 360,000 tested, 0.2% active; also: nearly all actives have a fitted effect of over 45% in size
#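 AMA1 (3D7) with his tag at 25 nM final met compounds first, then biotinylated RON2 peptide at 25 nM; detection used donor plus acceptor beads, 10 µg/mL apiece, read by AlphaScreen after 30 min at room temperature.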
# Shiga toxin inh – A qHTS for Small Molecule Inhibitors of Shiga Toxin. Vero cells, Shiga toxin protein synthesis inhibition reporter. 290,000 tested, 9.2% active. AID 2315, 2010. inhibition, % at 38.7 µM; in the data active = inhibition mostly above about 28%, no sharp cut-off; inactive = mostly below about 43%
# Pf growth 96h – Primary qHTS for delayed death inhibitors of the malarial parasite plastid, 96 hour incubation; P. falciparum luciferase reporter growth, 96 h; Potency, µM (highest dose often 28.7 µM), most hits filed as inhibitors; 320,000 tested, 6.9% active; AID 504834, 2011
#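 Plates of compound plus infected erythrocytes (2% hematocrit, 0.05% parasitemia final) incubate 96 hours, 37 C, 5% CO2. Detection reagent added; reduced luminescence from the parasites' luciferase reporter flags inhibition.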
# Pf growth 48h – Primary qHTS for delayed death inhibitors of the malarial parasite plastid, 48 hour incubation. 310,000 tested, 5.9% active. AID 504832, 2011. Potency, µM (series often up to 28.7 µM), most hits filed as inhibitors. P. falciparum luciferase growth in erythrocytes, 48 h
#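 Firefly luciferase activity from engineered P. falciparum reports growth; inhibitors lower the luminescent signal. Cultures contained 2% hematocrit erythrocytes at 0.1% final parasitemia.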
# CHX counter – Cycloheximide Counterscreen for Small Molecule Inhibitors of Shiga Toxin; cell reporter, cycloheximide protein synthesis inhibition counterscreen; max response, %; 300,000 tested, 12% active; in the data active = max response mostly above about 13%, no sharp cut-off; inactive = mostly below about 14%; also: read at 38.3 µM for the half of the compounds with a filed dose
# Hits are given with their value; - = inactive; ? = inconclusive; . = not tested or not shown; [ ] = remark or other dose. Unless noted, calls follow the shape of the dose curve; as a rule, active = well fitted curve in the direction sought with a large enough effect; inconclusive = small, poorly fitted or top-dose-only effect, or another doubt; inactive = no such curve, though single readings can be large; an effect the other way counts as inactive or inconclusive.
SMILES,HCV inh,AMA1 RON2 block,Shiga toxin inh,Pf growth 96h,Pf growth 48h,CHX counter
Cc1nc2ccc(NC(=O)NCc3ccco3)cc2s1,-,-,56.1,.,-,42.8
O=C1NC(c2ccccc2)=C(c2ccc3ccccc3n2)C(c2ccncc2)N1 (centres undefined),-,-,-,?,-,-
COc1ccc2c(c1)-c1nc(/N=C/c3cccc(OC)c3O)sc1CC2,?,-,-,-,-,-
CCCn1c(-c2cc(OC)c(OC)c(OC)c2)nc2nc3ccccc3nc21,-,-,-,?,?,-
CN(C)C(=O)COc1ccc2cc(-c3ccccc3)c(=O)oc2c1,-,-,54,-[5.75 µM],-,25
CC(C)(C)c1ccc(C(=O)c2c[nH]c(C(=O)NCCc3ccccn3)c2)cc1,-,-,-,?,10µM,-
CCOc1ccc2c(c1)C(c1ccc(C)o1)=NNC(c1ccncc1)=N2,?,-,-,-,1.5µM,-
CCn1c(=O)cc(SCC(=O)N2CCN(c3ccccc3F)CC2)c2ccccc21,14µM,-,-,-,?,-
CCC(C)[C@H]1CN=C(N)N1CCCc1cc(OC)c(OC)c(OC)c1 (some centres undefined),-,-,-,13µM,10µM,-
Cc1cc2c(C)nc3ccccc3c2o1,11.2µM,-,-,-,-,-
COc1ccc(N=C2NC(=O)/C(=C/C=C/c3ccccc3)S2)cc1,?,-,-,6.57µM,7.38µM,-
CC1(C)Cc2c(sc3nc(-c4ccccc4)n(N)c(=O)c23)CO1,-,-,-,?,-,-
Cc1cc(N/N=C/c2ccccc2O)c2ccccc2n1,?,-,-,?,0.52µM,26
O=C(Nc1ccc(Br)cc1)N1CCCCC1,-,-,140,-,-,42
Cc1ccc(C(C(=O)NC2CCCC2)N(C(=O)Cc2cccs2)c2cccc(C)c2C)o1 (centres undefined),-,-,-,12µM,?,-
Cc1ccc(S(=O)(=O)NC(CC(C)C)C(=O)N2CCN(C/C=C/c3ccccc3)CC2)cc1 (centres undefined),11µM,-,.,?,8.3µM,.
C/C(=N\NC(=O)C1CCCN(S(=O)(=O)c2ccccc2)C1)c1ccncc1 (centres undefined),-,-,-,?,-,-
Cc1ccc(OCCSc2cc(C)nc(N)n2)cc1,-,-,-,-,?,-
CC(=O)Nc1nc(C)c(-c2csc(Nc3ccccn3)n2)s1,10µM,-,90,?,-,37
COCc1cn(CC(=O)c2sc(NC(=O)C(C)(C)C)nc2C)nn1,.,-,.,.,.,.
O=C(CSCc1ccccc1Br)Nc1ccccc1,-,-,-,?,-,27
Cc1ccc(C(=O)O)cc1NC(=S)NCCc1ccccc1,-,-,-,?,-,-
COc1ccc(Cc2nc3ccc(C(=O)N(C)Cc4cc(C)[nH]n4)cc3o2)cc1OC,-,-,-,-,?,-
CC[C@@H]1[C@H]2CCCC(=O)N3CC[C@@H](C[C@@H]1Nc1ccccc1)[C@@H]23,-,-,-,-,?,-
COc1cc(OC)c(N(C)C(=O)c2cc3c(s2)-c2ccccc2S(=O)(=O)C3)cc1Cl,22µM,-,.,.,.,.
SMILES,HCV inh,AMA1 RON2 block,Shiga toxin inh,Pf growth 96h,Pf growth 48h,CHX counter
CC1CC=C(O)C12OCC(C)(C)CO2 (centres undefined),-,-,.,.,.,.
CC1(Oc2ccccc2-c2ccno2)CCN(Cc2csc3ccccc23)C1 (centres undefined),.,-,.,.,.,.
CCCCNc1c(-c2ccc(OC)c(SC3CCCCC3)c2)nc2ccc(C)cn12,?,-,.,.,.,.
CCOc1ccc(S(=O)(=O)n2cc(-c3ccccc3)c(N)n2)cc1,-,-,-,?,?,-
Cc1ccc(NC(=O)Cc2nnc(SCC(=O)NC3CCCC3)n2C)cc1C,-,-,-,-,-,-
CCN(Cc1ccncc1)C(=S)Nc1ccccc1,-,-,-,2.9µM,-,-
COC(=O)[C@@]12OC[C@]34[C@H]([C@@H](O)[C@@H]1O)[C@@]1(C)C(=O)C(O[C@@H]5OC(CO)[C@@H](O)[C@@H](O)[C@@H]5O)=C[C@@H](C)[C@@H]1C[C@H]3OC(=O)[C@H](OC(=O)/C=C(\C)C(C)(C)OC(C)=O)[C@@H]24 (some centres undefined),11µM,-,.,4.7µM,2.6µM,.
O=C(Nc1nnc(-c2ccccc2)o1)Nc1ccc(F)cc1F,-,-,-,-,-,-
COc1ccc(OC)c(NC(=O)COC(=O)C2CCCCC2)c1,-,-,.,.,.,.
CCOc1ccc(CN2CCN(Cc3cccc4nonc34)CC2CCO)cc1 (centres undefined),-,-,-,14.7µM,-,-
O=S1(=O)CCN(C2CC2)CC1,.,-,.,.,.,.
Cc1ccccc1CN1CCN(c2ccc(S(=O)(=O)N3CCCC3)cn2)CC1,?,-[11.6 µM],.,?,?,.
C(=N\Nc1nc2ccccc2s1)/c1ccccn1,1.78µM,-,-,-,-,-
CCOC(=O)CNC(=O)CSc1nc(C(C)C)nc2c1cnn2-c1ccccc1,.,-,.,.,.,.
CCOC(=O)c1cnc(SCc2ccccc2)nc1N,?,-,109,.,-,47
CCCCNC(=O)CCn1ccc2cc(S(=O)(=O)N3CCCC3)ccc21,-,-,-,-,-,-
Cc1cc[n+](C2=C([O-])c3ccccc3C(=O)/C2=N\S(=O)(=O)c2cccs2)cc1C,11µM,-,-,3.3µM,2.6µM,-
C[C@@H](NC(=O)c1[nH]cnc1C(=O)Nc1cccc(Cl)c1)c1ccccc1,-,-,.,?,?,.
CC(C)OC(=O)c1c(NC(=O)Cn2cnc([N+](=O)[O-])n2)sc2c1CCCC2,?,-,-,7.4µM,?,-
CSCC(C)N1CCC(n2nccc2NC(=O)c2ccc3c(c2)OCO3)CC1 (centres undefined),-,-,-,-,-,-
Cc1ccc2nc(N(CCCN(C)C)C(=O)c3sc4ccccc4c3Cl)sc2c1,?,?,-,-,-,-
Cc1cccc(NC(=O)CCNC(=O)c2ccco2)c1C,-,-,-,-,?,-
O=C(O)c1cccnc1SCc1cccc(Br)c1,-,-,-,-,1.7µM,-
O=c1cc(CCl)nc(Cc2c(Cl)cccc2Cl)[nH]1,?,-,.,.,.,.
CC1CCCC(C)N1CCCNC(=O)c1csc2c1CCCCC2 (centres undefined),-,-,-,-,-,-
CCc1ccccc1Oc1ccc(S(=O)(=O)N2CCN(C)CC2)cn1,-,-,.,-,-,.
Cn1c(=O)[nH]c(=O)c2c1nc(NCCCO)n2Cc1ccc(F)cc1,-,-,79,-,-,-
Cc1ccc(CSc2nc3ccccc3c(=O)n2Cc2ccco2)cc1,-,-,63,9.3µM,13µM,-
CC(C)c1ccc(NC2CCCN(C(=O)c3cccs3)C2)cc1 (centres undefined),-,-,22.7,-,-,31.6
COc1cccc(OC)c1C(=O)OCC(=O)N(c1ccccc1)C1CCCCC1,?,-,.,?,?,.
